According to PubChem BioAssay AID1159580 (chemical genetic matrix, 2015):
Several values for one entry are separate records, joined by “and”; a condition that tells them apart may be missing. Equal entries are not always repeated. Among all 5,500 compounds or so, about 2,000 (36%) were called active. About 18% were inconclusive and are not listed. Cut-off read from the data, not from the text of the source: active = normalized growth mostly below about 0.91 (no sharp cut-off); inconclusive = no clear call, values can overlap the other calls; inactive = mostly above about 0.92. Some of the results follow.

Assay: chemical genetic growth profiling, strain panel (AID 1159580);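 note: tested at 20 µM; growth read once vehicle control cultures reached saturation at 30 °C; 1 = growth at the plate median or of vehicle wells; lower values mean less growth of the strain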
Conditions: S. cerevisiae deletion strains, growth OD

Measured: normalized growth

O=C(O)CN1C(=O)c2cccc3cccc(c23)C1=O
inactive: locus YAL013W, strain DEP1, hits give low values 1 | locus YAL021C, strain ccr4, hits give low values 0.956 | locus YAL026C, strain drs2, hits give low values 0.987 | locus YAL030W, strain snc1, hits give low values 0.986 | locus YBL061C, strain skt5, hits give low values 0.973 | locus YBR009C, strain hhf1, hits give low values 0.985 | locus YBR021W, strain FUR4, hits give low values 1 | locus YBR023C, strain chs3, hits give low values 0.976 | locus YBR171W, strain sec66, hits give low values 0.968 | locus YBR229C, strain ROT2, hits give low values 1.01 | locus YBR231C, strain swc5, hits give low values 0.986 | locus YBR279W, strain paf1, hits give low values 0.978 | locus YCL011C, strain gbp2, hits give low values 0.975 | locus YCL016C, strain dcc1, hits give low values 0.982 | locus YCL029C, strain bik1, hits give low values 0.978 | locus YCL061C, strain MRC1, hits give low values 0.985 | locus YCL069W, strain vba3, hits give low values 0.99 | locus YCR088W, strain abp1, hits give low values 1.01 | locus YDL005C, strain med2, hits give low values 0.974 | locus YDL035C, strain GPR1, hits give low values 0.994 | locus YDL040C, strain nat1, hits give low values 0.982 | locus YDL074C, strain BRE1, hits give low values 1.05 | locus YDL101C, strain DUN1, hits give low values 1.01 | locus YDL134C, strain PPH21, hits give low values 0.994 | locus YDL185W, strain tfp1, hits give low values 0.964 | locus YDL192W, strain arf1, hits give low values 0.991 | locus YDR001C, strain nth1, hits give low values 0.979 | locus YDR069C, strain doa4, hits give low values 0.993 | locus YDR101C, strain arx1, hits give low values 0.998 | locus YDR137W, strain rgp1, hits give low values 0.938 | locus YDR159W, strain sac3, hits give low values 0.993 | locus YDR162C, strain NBP2, hits give low values 0.982 | locus YDR195W, strain ref2 1.01 | locus YDR297W, strain sur2, hits give low values 0.979 | locus YDR318W, strain mcm21, hits give low values 0.978 | locus YDR334W, strain swr1, hits give low values 0.967 | locus YDR335W, strain msn5, hits give low values 0.985 | locus YDR388W, hits give low values 0.994 | locus YDR392W, strain spt3, hits give low values 0.811 | locus YDR502C, strain sam2, hits give low values 0.998 | locus YEL003W, strain gim4, hits give low values 0.99 | locus YEL037C, strain rad23, hits give low values 0.982 | locus YEL061C, strain CIN8 (second series), hits give low values 0.974 | locus YEL061C, strain CIN8, hits give low values 1.01 | locus YER015W, strain faa2, hits give low values 0.998 | locus YER016W, strain bim1, hits give low values 0.996 | locus YER110C, hits give low values 0.977 | locus YER111C, strain swi4, hits give low values 0.975 | locus YER155C, strain BEM2 (second series), hits give low values 0.954 | locus YER155C, strain BEM2, hits give low values 0.999 | locus YER167W, strain BCK2, hits give low values 0.991 | locus YFR010W, strain ubp6, hits give low values 0.968 | locus YGL078C, strain dbp3, hits give low values 0.986 | locus YGL086W, strain mad1, hits give low values 1 | locus YGL167C, strain pmr1, hits give low values 0.987 | locus YGL173C, strain kem1, hits give low values 0.983 | locus YGL227W, strain vid30, hits give low values 0.996 | locus YGL240W, strain doc1, hits give low values 1 | locus YGL248W, strain PDE1, hits give low values 1.02 | locus YGL253W, strain hxk2, hits give low values 0.984 | locus YGR135W, strain pre9, hits give low values 0.966 | locus YGR252W, strain gcn5, hits give low values 1.04 | locus YHR013C, strain ard1, hits give low values 0.909 | locus YHR027C, strain rpn1, hits give low values 0.985 | locus YHR030C, strain SLT2, hits give low values 0.99 and 0.965 | locus YHR079C, strain IRE1 (second series), hits give low values 0.984 | locus YHR079C, strain IRE1, hits give low values 0.972 | locus YHR094C, strain hxt1, hits give low values 0.994 | locus YHR129C, strain ARP1, hits give low values 0.994 | locus YHR142W, strain chs7, hits give low values 0.944 | locus YHR200W, strain rpn10, hits give low values 0.972 | locus YIL066C, strain RNR3, hits give low values 1.01 | locus YIL073C, strain SPO22, hits give low values 0.897 | locus YIL125W, strain kgd1, hits give low values 0.989 | locus YIR030C, strain dcg1, hits give low values 0.985 | locus YJL092W, strain hpr5, hits give low values 0.981 | locus YJL095W, strain BCK1 (second series), hits give low values 0.986 | locus YJL095W, strain BCK1, hits give low values 1.04 and 0.965 | locus YJL115W, strain asf1, hits give low values 0.982 | locus YJL129C, strain trk1, hits give low values 0.988 | locus YJL134W, strain LCB3, hits give low values 0.998 | locus YJL154C, strain vps35, hits give low values 1.01 | locus YJL164C, strain tpk1, hits give low values 0.989 | locus YJL166W, strain qcr8, hits give low values 0.953 | locus YJL168C, strain set2, hits give low values 0.993 | locus YJL187C, strain SWE1 (second series), hits give low values 1.04 | locus YJL187C, strain SWE1, hits give low values 0.976
